IMPase inh: qHTS Assay for Identifying the Cell-Membrane Permeable IMPase Inhibitors. 120,000 tested, under 10 active. Inositol monophosphatase 1 (Rattus norvegicus), P97697. CHO-M1 cells, IP1 accumulation, HTRF TR-FRET ratio. inhibition (IP1 accumulation), % at 46.1 µM. AID 901, 2007; active = well fitted curve in the direction sought with a large enough effect in the signal ratio, not every such curve was filed as active; inconclusive = small, poorly fitted or top-dose-only effect, or a change in a side signal; inactive = no such curve, though single readings can be large or run the other way; the % refers to the signal ratio;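 also: cells stimulated with carbachol in lithium chloride buffer; plate controls were DMSO basal wells for no effect and reference inhibitor wells for full effect; higher means more IMPase inhibition seen as more IP1 and lower FRET ratio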
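Seeded CHO-M1 cells were dosed with compound at up to 46 uM, stimulated with carbachol for 30 min, then lysed in IP-One detection reagents. Higher IP1 lowers the TR-FRET signal.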
IMPase Li cell: qHTS Assay for Identifying the Cell-Membrane Permeable IMPase Inhibitors: Potentiation with Lithium; Potency, µM (highest dose often 59.4 µM), without a hit: top-dose activity, negative = IMPase inhibition, hits mostly inhibitors; CHO-M1 cells, IP1 TR-FRET (IP-One), carbachol + lithium; 210,000 tested, 0.35% active; active = well fitted curve in the direction sought with a large enough effect; inconclusive = small, poorly fitted or top-dose-only effect, or another doubt; inactive = no such curve, though single readings can be large; an effect the other way counts as inactive or inconclusive;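 also: IP1 builds up when IMPase is blocked and the TR-FRET signal falls; potency is read from the fitted curve at half-maximal effect; plate controls were basal vehicle for no effect and high inhibitor control for full effect; nearly all actives have a fitted effect of over 50% in size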
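Lithium-sensitised IP1 accumulation assay; M1-expressing CHO cells treated 30 min at 37C with compound. Competitive antibody detection by time-resolved FRET followed a 10 min room-temperature lysis step.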
HPGD inh: qHTS Assay for Inhibitors of HPGD (15-Hydroxyprostaglandin Dehydrogenase). 15-hydroxyprostaglandin dehydrogenase [NAD(+)] (Homo sapiens), P15428. purified HPGD, NADH fluorescence kinetic, PGE2 substrate. Potency, µM, without a hit: at the highest dose activity change, negative = inhibition, actives largely listed as inhibitors. 150,000 tested, 4.3% active. AID 894, 2007; also: potency is read from the fitted curve at half-maximal effect
Target sequence (P15428 whole entry, looked up): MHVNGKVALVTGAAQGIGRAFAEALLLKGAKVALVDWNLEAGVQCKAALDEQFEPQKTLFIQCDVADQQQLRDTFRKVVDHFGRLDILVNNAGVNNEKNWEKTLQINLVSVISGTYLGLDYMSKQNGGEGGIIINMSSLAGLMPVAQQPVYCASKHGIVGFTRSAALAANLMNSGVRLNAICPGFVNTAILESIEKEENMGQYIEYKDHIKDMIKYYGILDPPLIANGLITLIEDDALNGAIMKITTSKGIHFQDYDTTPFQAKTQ
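NADH formation kinetics: reaction with 30 uM PGE2 and 1 mM NAD+ (final), 20 nM enzyme, Tris-HCl pH 8 with Tween 20, after 15 min compound preincubation at room temperature. Fluorescence change, last versus first of five reads.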
ALDH1A1 block: qHTS Assay for Inhibitors of Aldehyde Dehydrogenase 1 (ALDH1A1); Potency, µM (series often up to 75.3 µM), inactives show top-dose activity, negative = inhibition, hits mostly inhibitors; Aldehyde dehydrogenase 1A1 (Homo sapiens), P00352; 220,000 tested, 7.3% active; AID 1030, 2008; Purified ALDH1A1, NADH fluorescence, propionaldehyde substrate;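 also: potency is read from the fitted curve at half-maximal effect; plate controls were no enzyme wells and a reference inhibitor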
Target sequence (P00352 whole entry, looked up): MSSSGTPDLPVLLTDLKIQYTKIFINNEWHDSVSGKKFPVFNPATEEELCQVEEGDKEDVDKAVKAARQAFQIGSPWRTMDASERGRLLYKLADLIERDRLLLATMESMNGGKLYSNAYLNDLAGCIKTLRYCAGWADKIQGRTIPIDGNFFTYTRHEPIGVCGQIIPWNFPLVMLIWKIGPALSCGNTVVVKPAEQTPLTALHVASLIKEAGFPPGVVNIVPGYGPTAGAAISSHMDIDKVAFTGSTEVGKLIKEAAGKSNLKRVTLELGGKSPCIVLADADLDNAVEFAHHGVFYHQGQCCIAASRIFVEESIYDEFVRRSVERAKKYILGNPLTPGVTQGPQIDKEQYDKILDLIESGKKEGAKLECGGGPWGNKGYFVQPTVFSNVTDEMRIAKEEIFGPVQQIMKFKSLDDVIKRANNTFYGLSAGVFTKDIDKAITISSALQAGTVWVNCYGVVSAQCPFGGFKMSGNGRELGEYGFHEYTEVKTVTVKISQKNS
PNC inhibitor: High Content Assay for Compounds that inhibit the Assembly of the Perinucleolar Compartment. PC3M PTB-GFP, PNC prevalence imaging, 16 h; hits give low values. activity change (PNC), negative = inhibition, % at 10 µM. 140,000 tested, 3.1% active;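 active = readout at or below -70, meaning at least 70% loss of cells showing the perinucleolar compartment, a nuclear body marking cancer cells; inconclusive = readout between -30 and a set limit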;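 also: plate controls were DMSO wells for no effect and camptothecin positive control wells for full effect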
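Read-out is percentage of cells bearing a perinucleolar compartment, from automated 20x imaging of fixed, Hoechst-stained PC3M PTB-GFP cells. Cells were seeded 4 h, then exposed 16 h to compound (23 nl of library stock) in duplicate plates.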
12-hLO inh: qHTS Assay for Inhibitors of 12-hLO (12-human lipoxygenase) | Polyunsaturated fatty acid lipoxygenase ALOX12 (Homo sapiens), P18054 | purified 12-hLO, xylenol orange hydroperoxide absorbance | Potency, µM (highest dose often 57.1 µM), for inactives: at the highest dose activity change, negative = inhibition, usual class: inhibitors | 150,000 tested, 0.12% active | AID 1452, 2008; active = well fitted curve in the direction sought with a large enough effect; inconclusive = small, poorly fitted or top-dose-only effect, or another doubt; inactive = no such curve, though single readings can be large; an effect the other way counts as inactive or inconclusive; also: potency is read from the fitted curve at half-maximal effect; nearly all actives have a fitted effect of over 55% in size
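Hydroperoxide output read as Fe(III)-xylenol orange absorbance, 573-to-405 nm ratio, after 30 min reaction with 40 uM arachidonic acid. Enzyme: 150 nM purified human 12hLO, 15 min compound preincubation; 25 mM Hepes pH 7.0, room temperature.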
* marks the source's active call; other numbers are inactive results; ? = inconclusive; . = no result given; [ ] = remark or other dose. Only some compounds are listed: those with a hit (about 11% of all), similar ones and a draw of the others. Unless noted, calls follow the shape of the dose curve; as a rule, active = well fitted inhibition curve with a large enough effect (not every such curve was filed as active); inconclusive = small, poorly fitted or top-dose-only effect, or another doubt; inactive = no such curve, though single readings can be large or run the other way. Unless noted, % is scaled to controls: 0 for no effect and ±100 for the full control effect.

SMILES	IMPase inh	IMPase Li cell	HPGD inh	ALDH1A1 block	PNC inhibitor	12-hLO inh
COCCn1nnnc1CN1CCC(Cc2ccccc2)CC1	-11	2%	-9%	-13%	-100*	4%
CC1(C)COC(/C=C/c2cccc([N+](=O)[O-])c2)=N1	.	25%	.	14µM*	.	.
CCOc1ccc(CCNC(=O)C2=C(C)C(=O)OC23CCCCC3)cc1OCC	.	13%	.	?	.	.
COCC(C)n1c(SCC(=O)N2CCc3ccccc3C2)nc2ccccc2c1=O (configuration not stated)	.	6%	-12%	-13%	-121*	-4%
CCCCSC1=N/C(=C/c2ccsc2)C(=O)N1c1ccccc1	.	8%	-25%	?	-14	0%
O=C(CCl)NCc1cc(-c2ccc(Cl)cc2)no1	.	1%	.	22µM*	.	.
N#CC1=C(N)OC2=C(CN(Cc3ccccc3)C/C2=C\c2cccnc2)C1c1cccnc1 (configuration not stated)	3	2%	-5%	1.3µM*	31	0%
COC(CNC(=O)c1ccc2c(c1)nc(C)n2-c1ccc(F)c(F)c1)OC	2	1%	11µM*	-5%	-91*	-2%
Cn1nc(-c2ccc(C(=O)N3CCN(Cc4ccccc4)CC3)cc2)c2ccccc2c1=O	3	26%[38.3 µM]	16µM*	-37%	4	5%
Cc1cccc(CNc2ncnc3ccc(-c4ccccc4CN(C)C)cc23)c1	.	30%	?	?	.	-4%
COc1ccccc1-c1nc(S(=O)(=O)c2ccc(Cl)cc2)c(N(C)C)o1	3	4%[38.3 µM]	-6%	24µM*	1	-4%
CC(N)(Cc1ccc(O)c(O)c1)C(=O)O (configuration not stated)	.	-2%	10µM*	2.2µM*	.	.
CC1(C)Cc2c(c(-c3ccco3)[nH]c(=O)c2C#N)CS1	-9	1%[38.3 µM]	14µM*	5.6µM*	-21	-16%
COc1cccc([C@@H]2Oc3ccc(OC)cc3C(=O)[C@H]2OC(=O)NCCOc2ccccc2)c1	.	-13%	-14%	1%	.	.
COC(=O)[C@H](C)NC(=O)C/C=C\[C@@H](C)[C@@H](CO)OC	.	.	.	8%[13.5 µM]	.	.
Cc1cc(C=C2C(=O)c3ccccc3C2=O)c(C)n1-c1ccccc1	17	7%[38.3 µM]	-17%	16µM*	50	-15%
NNC(=O)[C@@H]1C[C@@H]1c1ccccc1	.	4%	-4%	7%	4	-1%
O=C(O)CCC(=O)NCc1ccc(F)cc1	6	14%[38.3 µM]	-1%	6%	17	2%
COC(=O)c1sccc1NC(=O)CSc1ccccc1NS(=O)(=O)c1ccccc1Cl	-9[1.84 µM]	14%[38.3 µM]	-15%	7.1µM*	-7	-2%
Cc1cccc(N(C(=O)Nc2ccc(Cl)cc2)C2=NCC(C)S2)n1 (configuration not stated)	.	6%	.	6%	.	.
COc1ccc(-n2c(=O)c(CCc3ccccc3)nc3cncnc32)cc1	.	9%	.	?	.	.
CN(C)S(=O)(=O)c1cccc(-c2cn3cc(Cl)ccc3n2)c1	-5	5%[38.3 µM]	?	?	-83*	-2%
C=CCn1c(SC2CCOC2=O)nc2scc(C3CC3)c2c1=O (configuration not stated)	2	34%[38.3 µM]	-10%	?	?	-2%
CC(Sc1nnc2ccccn12)C(=O)Nc1ncc(Cl)cc1Cl (configuration not stated)	3	-8%[38.3 µM]	-10%	4%	?	4%
CC(=O)c1cccc(NC(=S)NC(=O)c2cccc(Cl)c2)c1	.	6%	?	20µM*	?	-27%
SMILES	IMPase inh	IMPase Li cell	HPGD inh	ALDH1A1 block	PNC inhibitor	12-hLO inh
COc1ccc(-c2nc3c(Br)c(N)c(Br)cc3o2)cc1	6	-8%[38.3 µM]	?	14µM*	-13	-10%
CCCCCCCN[C@H]1CCC[C@@H]1CCCCCCC(=O)O	.	12%	-4%	-2%	.	-1%
CCN(C(=O)Cn1c(=O)n(CCCS(=O)(=O)C2CCCCC2)c(=O)c2ccccc21)c1cccc(C)c1	1	.	.	.	.	.
O=C(CC(Cc1ccccc1)c1ccco1)NC1CCCCC1 (configuration not stated)	4	22%[38.3 µM]	14µM*	-7%	-13	1%
CCOC(=O)C1(CCCc2ccccc2)CCN(C(=O)CCc2cnccn2)CC1	.	4%	.	4µM*	.	.
O=C1C=CC2=C3c4cc(O)c(O)cc4CC3(O)COC2=C1O (configuration not stated)	?	35%	25µM*	?	.	?
O=c1cnc2cnc(N3CCNCC3)nc2n1C1CC1	.	-2%	.	?	.	.
CCn1nnnc1-c1ccc(OC)c(S(=O)(=O)NCc2ccccc2)c1	6	39%[38.3 µM]	20µM*	1.9µM*	-4	13%
O=c1cc(CSc2ccccc2)[nH]c(=S)[nH]1	0	-1%[38.3 µM]	-11%	28µM*	-25	0%
CC(=O)N1[C@@H]2CC3C4CC=C5C[C@@H](O)CC[C@]5(C)C4CC[C@]3(C)[C@@]21C(C)=O (some centres not stated)	.	12%	1%	11%	19	2%
COc1cc(/C=N/NC(=O)c2ccc3nc[nH]c3c2)cc(OC)c1OC	.	.	.	-3%	.	.
Clc1ccc2[nH]cc(-c3nnnn3-c3ccccc3)c2c1	-11	-7%[38.3 µM]	-17%	?	31	-9%
CC(=O)N1CC=CC1(CC(C)C)C(=O)NCC1CC1 (configuration not stated)	.	-6%	-4%	-6%	.	3%
CCc1cccc(C)c1NC(=O)COC(=O)C(NS(=O)(=O)c1ccc(Cl)cc1)C(C)O (configuration not stated)	.	-2%	-2%	5%	?	-3%
CC1(C)OC(=O)C(=NNc2ccccc2)C(=O)O1	.	2%	-23%	16µM*	-8	-4%
CCCN1C(=O)/C(=C/c2c(N3CCNC(=O)C3CC(=O)OC)nc3c(C)cccn3c2=O)SC1=S (configuration not stated)	.	.	.	5µM*	.	.
Cc1cc(=O)[nH]c(SCC(=O)Nc2ccc(S(N)(=O)=O)cc2)n1	.	-1%	.	?	.	.
COc1cc(/C=C(/C#N)C(=O)Nc2ccccc2)ccc1OCc1ccc(C(=O)O)cc1	.	7%	.	22µM*	.	.
COc1cccc(CC(NC(C)=O)C(=O)NC2CCN(S(=O)(=O)c3ccc(NC(C)=O)cc3)CC2)c1 (configuration not stated)	.	-3%	.	15%	.	.
